Measurements taken from PubChem BioAssay.
Activity calls are given as the source filed them.

Experiments:
[1] = tested on: Plasmodium falciparum Sir2 (PF13_0152, Sir2A); experiment: Plasmodium falciparum Sir2A binding compounds – biochemical, small-molecule microarray, 635 nm fluorescence, primary screen (AID 1098); conditions: fluorescence 635 nm, higher = more signal;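 further: score merges spot fluorescence intensity with its signal-to-noise ratio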
[2] = probe aDKK1 binding to arrayed compounds – biochemical, biotinylated probe, 635/667 nm fluorescence, primary screen (AID 1099); conditions: small-molecule microarray, higher = more signal;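 further: score merges 667nm spot fluorescence with signal to noise across triplicate slides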
[3] = probe aCHRDL2 binding to arrayed compounds – biochemical, biotinylated probe, 635/667 nm fluorescence, primary screen (AID 1100); conditions: small-molecule microarray, higher = more signal
[4] = change in splice reporter luminescence, either direction, cell-based, HEK293, spliceosome inhibition project, primary screen (AID 1101); conditions: HEK293 splicing luciferase reporter, 24 h, higher = more signal, called active from +8 up or from −8 down;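 further: HEK293 cells carrying a splicing-competent luciferase reporter gene; test concentration not given here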
[5] = target: Fibroblast growth factor 10 (Homo sapiens) (UniProt O15520); experiment: compounds binding fibroblast growth factor 10 – biochemical, small-molecule microarray, 635 nm fluorescence, primary screen (AID 1102); conditions: FGF10 binding, fluorescence 635 nm, higher = more signal
Fibroblast growth factor 10 (Homo sapiens), sequence (O15520 whole entry, looked up): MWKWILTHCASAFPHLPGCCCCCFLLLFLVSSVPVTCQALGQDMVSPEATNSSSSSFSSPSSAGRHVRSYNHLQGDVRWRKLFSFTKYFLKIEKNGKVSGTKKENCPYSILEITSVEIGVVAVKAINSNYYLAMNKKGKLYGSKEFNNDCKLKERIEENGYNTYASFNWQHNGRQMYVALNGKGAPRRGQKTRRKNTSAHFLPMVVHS

[6] = tested on: glycogen synthase kinase-3 (GSK3A per assay name; protocol says GSK3B); experiment: compounds binding glycogen synthase kinase-3 – biochemical, small-molecule microarray, 635 nm fluorescence, GSK3A, primary screen (AID 1103); conditions: fluorescence 635 nm, higher = more signal; further: the record names both GSK3A and GSK3B
[7] = target: Epidermal growth factor receptor (Homo sapiens) (UniProt P00533); experiment: compounds binding epidermal growth factor receptor – biochemical, small-molecule microarray, 635 nm fluorescence, primary screen (AID 1104); conditions: EGFR binding, higher = more signal;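 further: score merges 667 nm emission intensity with spot signal to noise over triplicate slides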
Epidermal growth factor receptor (Homo sapiens), sequence (P00533 whole entry, looked up): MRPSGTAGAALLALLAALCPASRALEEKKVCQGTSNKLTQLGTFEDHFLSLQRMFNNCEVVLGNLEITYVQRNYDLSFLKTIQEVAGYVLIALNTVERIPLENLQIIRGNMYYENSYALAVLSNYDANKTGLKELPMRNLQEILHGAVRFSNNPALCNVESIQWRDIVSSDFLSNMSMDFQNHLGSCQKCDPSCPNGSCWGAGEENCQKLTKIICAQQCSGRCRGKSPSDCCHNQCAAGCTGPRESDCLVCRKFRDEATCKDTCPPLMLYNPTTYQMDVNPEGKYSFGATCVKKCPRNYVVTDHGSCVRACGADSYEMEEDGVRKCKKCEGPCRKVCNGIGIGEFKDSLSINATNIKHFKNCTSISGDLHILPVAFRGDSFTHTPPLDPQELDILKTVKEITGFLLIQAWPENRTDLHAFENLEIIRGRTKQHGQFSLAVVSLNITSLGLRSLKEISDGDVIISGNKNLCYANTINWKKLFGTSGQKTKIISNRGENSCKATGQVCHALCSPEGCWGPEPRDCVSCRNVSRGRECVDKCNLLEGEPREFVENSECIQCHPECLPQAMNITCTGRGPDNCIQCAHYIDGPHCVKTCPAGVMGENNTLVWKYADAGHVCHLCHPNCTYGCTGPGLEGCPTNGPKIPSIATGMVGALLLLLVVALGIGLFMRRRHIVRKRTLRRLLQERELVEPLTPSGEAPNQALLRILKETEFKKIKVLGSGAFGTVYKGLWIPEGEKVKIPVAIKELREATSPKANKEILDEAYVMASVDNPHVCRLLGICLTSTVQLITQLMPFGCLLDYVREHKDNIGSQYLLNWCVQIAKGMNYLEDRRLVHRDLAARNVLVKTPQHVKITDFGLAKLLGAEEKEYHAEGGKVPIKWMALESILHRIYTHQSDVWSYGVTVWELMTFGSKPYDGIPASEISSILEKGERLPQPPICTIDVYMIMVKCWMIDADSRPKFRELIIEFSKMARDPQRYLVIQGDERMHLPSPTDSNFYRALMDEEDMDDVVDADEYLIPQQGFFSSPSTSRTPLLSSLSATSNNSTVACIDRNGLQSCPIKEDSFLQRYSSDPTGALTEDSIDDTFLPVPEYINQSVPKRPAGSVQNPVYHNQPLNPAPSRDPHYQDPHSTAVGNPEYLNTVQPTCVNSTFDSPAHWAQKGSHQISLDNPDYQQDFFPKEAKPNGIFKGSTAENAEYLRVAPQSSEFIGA

[8] = target: Follistatin-related protein 3 (Homo sapiens) (UniProt O95633); experiment: compounds binding follistatin-related protein 3 – biochemical, small-molecule microarray, 635 nm fluorescence, primary screen (AID 1105); conditions: FSTL3 binding, higher = more signal;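 further: score merges emission near 667 nm and signal to noise per printed spot across three slides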
Follistatin-related protein 3 (Homo sapiens), sequence (O95633 whole entry, looked up): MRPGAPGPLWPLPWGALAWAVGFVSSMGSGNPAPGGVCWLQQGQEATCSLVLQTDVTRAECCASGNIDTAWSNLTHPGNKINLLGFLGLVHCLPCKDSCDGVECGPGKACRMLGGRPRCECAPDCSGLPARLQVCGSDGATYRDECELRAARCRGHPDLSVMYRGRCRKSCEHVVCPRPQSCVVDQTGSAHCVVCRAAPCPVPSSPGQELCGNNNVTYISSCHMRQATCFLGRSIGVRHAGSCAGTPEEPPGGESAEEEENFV

[9] = target: Dickkopf-related protein 1 (Homo sapiens) (UniProt O94907); experiment: small molecules binding DKK1 protein – biochemical, small-molecule microarray, 635 nm fluorescence scan, primary screen (AID 1106); conditions: higher = more signal;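 further: score merges emission near 667 nm with signal to noise over three replicate slides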
Dickkopf-related protein 1 (Homo sapiens), sequence (O94907 whole entry, looked up): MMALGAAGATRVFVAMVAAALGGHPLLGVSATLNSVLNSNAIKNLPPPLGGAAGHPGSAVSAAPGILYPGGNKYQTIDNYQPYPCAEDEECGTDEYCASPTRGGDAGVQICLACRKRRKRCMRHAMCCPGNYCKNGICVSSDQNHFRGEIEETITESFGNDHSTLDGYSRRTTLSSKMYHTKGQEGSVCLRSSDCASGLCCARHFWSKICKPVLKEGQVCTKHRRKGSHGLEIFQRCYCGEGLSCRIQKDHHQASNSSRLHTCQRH

[10] = tested on: Inhibin beta A chain (activin A); experiment: small molecules binding activin A – biochemical, small-molecule microarray, 635 nm fluorescence scan, primary screen (AID 1107); conditions: INHBA, higher = more signal;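 further: mouse activin A protein probed at 4.33 µg/mL on printed slides; score merges bound-protein fluorescence near 667 nm with spot signal-to-noise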
[11] = tested on: Human papillomavirus type 1a protein E7 (residues 44-93); experiment: small molecules binding HPV E7 44-93 – biochemical, small-molecule microarray, residues 44-93, 635 nm fluorescence, primary screen (AID 1108); conditions: fluorescence 635 nm, higher = more signal;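 further: E7 fragment applied at 1 µg/mL in TBST for 1 h at 4 C; score combines spot fluorescence with its signal to noise ratio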
[12] = hepatitis C replication reporter changes, two-sided – Huh7 cells, luciferase reporter, HCV replication inhibitor project, primary screen (AID 1109); conditions: Huh7 HCV replicon luciferase reporter, 48 h; higher = more signal;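 further: huh7 hepatoma cells harbouring a luciferase neomycin HCV replicon reporter; luciferase luminescence as measure of HCV replicon replication; test concentration not given here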
[13] = target: Left-right determination factor 2 (Homo sapiens) (UniProt O00292); experiment: small molecules binding LEFTY2 protein – biochemical, small-molecule microarray, 635 nm fluorescence scan, primary screen (AID 1110); conditions: higher = more signal
Left-right determination factor 2 (Homo sapiens), sequence (O00292 whole entry, looked up): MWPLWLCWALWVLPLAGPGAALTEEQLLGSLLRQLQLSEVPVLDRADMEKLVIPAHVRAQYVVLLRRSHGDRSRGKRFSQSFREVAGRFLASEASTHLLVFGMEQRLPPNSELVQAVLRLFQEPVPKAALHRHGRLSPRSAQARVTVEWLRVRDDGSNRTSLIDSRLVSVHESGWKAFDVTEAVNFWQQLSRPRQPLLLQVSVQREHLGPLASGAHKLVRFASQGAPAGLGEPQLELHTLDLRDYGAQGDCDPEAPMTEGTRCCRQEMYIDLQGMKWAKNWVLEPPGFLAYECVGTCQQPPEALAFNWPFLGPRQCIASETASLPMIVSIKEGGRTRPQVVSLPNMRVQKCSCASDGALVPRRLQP

[14] = target: Calmodulin-1 (Homo sapiens) (UniProt P0DP23); experiment: small molecules binding calmodulin-1 with EGTA – biochemical, small-molecule microarray, Cy5-labelled CALM1, profiling panel (AID 1111); conditions: Cy5-CALM1 binding fluorescence, higher = more signal;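 further: labelled calmodulin applied in Tris saline Tween buffer holding calcium plus EGTA and DTT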
[15] = target: Calmodulin-1 (Homo sapiens) (UniProt P0DP23); experiment: small molecules binding Ca-loaded calmodulin-1 – biochemical, small-molecule microarray, Cy5-labelled CALM1, plus calcium, artefact control for SMM control-protein annotation, profiling panel (AID 1112); conditions: Cy5-CALM1 binding fluorescence, higher = more signal;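 further: score merges spot fluorescence with signal to noise from triplicate slides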
[16] = probe aWnt5a binding to arrayed compounds – biochemical, biotinylated probe, 635/667 nm fluorescence, primary screen (AID 1113); conditions: small-molecule microarray, higher = more signal;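 further: score merges 667 nm fluorescence intensity with signal-to-noise per printed feature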
[17] = probe aShh binding to arrayed compounds – biochemical, biotinylated probe, 635/667 nm fluorescence, primary screen (AID 1114); conditions: small-molecule microarray, higher = more signal;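 further: probe is biotin-labelled aShh protein from a stem cell growth factor screen; measures binding of labelled protein to compounds printed on the slide; score merges feature fluorescence at 667 nm with signal-to-noise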
[18] = probe aNog binding to arrayed compounds – biochemical, biotinylated probe, 635/667 nm fluorescence, primary screen (AID 1115); conditions: small-molecule microarray, higher = more signal;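 further: probe is biotinylated aNog protein used at 0.15 µg/mL for 1 h at 4 C; z-score combines 667 nm fluorescence of each spot with its signal to noise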
[19] = target: Torsin-1A-interacting protein 1 (Homo sapiens) (UniProt Q5JTV8); experiment: compound microarray binding of lysate hLAP1 – cell lysate, small-molecule microarray, COS7 lysate, 635/667 nm fluorescence, primary screen (AID 1116); conditions: 635 nm fluorescence, higher = more signal
Torsin-1A-interacting protein 1 (Homo sapiens), sequence (Q5JTV8 whole entry, looked up): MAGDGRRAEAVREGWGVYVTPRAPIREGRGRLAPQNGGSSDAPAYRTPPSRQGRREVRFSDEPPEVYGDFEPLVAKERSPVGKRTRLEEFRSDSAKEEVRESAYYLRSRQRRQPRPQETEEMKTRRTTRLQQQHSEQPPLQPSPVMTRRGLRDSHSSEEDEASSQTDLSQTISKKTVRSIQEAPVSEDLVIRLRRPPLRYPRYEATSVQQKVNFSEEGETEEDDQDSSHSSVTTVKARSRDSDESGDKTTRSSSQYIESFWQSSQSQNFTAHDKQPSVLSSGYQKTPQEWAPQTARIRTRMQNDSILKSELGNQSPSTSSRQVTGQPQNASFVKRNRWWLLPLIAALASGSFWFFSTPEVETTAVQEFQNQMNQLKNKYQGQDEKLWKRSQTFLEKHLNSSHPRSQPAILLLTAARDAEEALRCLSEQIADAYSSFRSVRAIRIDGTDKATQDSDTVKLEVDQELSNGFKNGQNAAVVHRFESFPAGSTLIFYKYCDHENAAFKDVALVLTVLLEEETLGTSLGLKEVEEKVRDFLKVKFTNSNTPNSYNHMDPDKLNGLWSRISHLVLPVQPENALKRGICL

[20] = target: Alpha-bungarotoxin (Bungarus multicinctus) (UniProt P60615); experiment: compounds binding labelled alpha-BTX control protein – biochemical, small-molecule microarray, Alexa647 label, 635/667 nm fluorescence, artefact control for SMM control protein annotation, profiling panel (AID 1117); conditions: alpha-BTX-A647 binding fluorescence, higher = more signal
Alpha-bungarotoxin (Bungarus multicinctus), sequence (P60615 whole entry, looked up): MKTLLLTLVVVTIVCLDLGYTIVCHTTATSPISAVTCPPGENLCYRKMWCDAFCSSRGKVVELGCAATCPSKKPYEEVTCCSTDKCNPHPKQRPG

Row | SMILES | composite z-score [1] | composite z-score [2] | composite z-score [3] | z-score [4] | composite z-score [5] | composite z-score [6] | composite z-score [7] | composite z-score [8] | composite z-score [9] | composite z-score [10] | composite z-score [11] | z-score [12] | composite z-score [13] | composite z-score [14] | composite z-score [15] | composite z-score [16] | composite z-score [17] | composite z-score [18] | composite z-score [19] | composite z-score [20]
1 | COC(=O)[C@@]1(Cc2ccc(OC)cc2)[C@H]2c3cc(C(=O)N(C)C)n(CCN4CNCC4=O)c3C[C@H]2CN1C(=O)c1ccccc1 | 0.44 | -0.218 | 0.7 | 2.02 (inactive) | -0.33 | -0.638 | 0.259 | -0.153 | -0.812 | 0.712 | -0.662 | -0.422 | 0.149 | 0.866 | 0.701 | 0.164 | -0.0793 | -0.505 | 0.528 | -0.124
2 | COC(=O)[C@@]1(Cc2ccc(OC)cc2)[C@H]2c3cc(C(=O)N(C)C)n(Cc4cccc5ccccc45)c3C[C@H]2CN1C(=O)c1ccccc1 | 0.971 | 1.8 | 0.771 | -3.61 (inactive) | 1.04 | 0.329 | 0.671 | 0.553 | 0.208 | 0.537 | 1.48 | -2.35 | 0.243 | 1.48 | 0.94 | 0.346 | 1.33 | 2.12 | 1.41 | 0.563
3 | O=C1NC(=O)C2C1C=CC(C(O)C(c1ccccc1)c1ccccc1)N2Nc1ccc(Cl)cc1Cl (stereo not given) | 0.496 | 0.824 | 1.11 | 1.44 (inactive) | 0.554 | 0.0932 | -0.261 | 0.908 | -0.737 | 0.974 | 1.36 | -1.75 | -0.5 | 1.81 | 0.625 | 0.065 | 0.234 | 1.41 | 0.343 | 0.503
4 | COC(=O)[C@@]1(Cc2ccc(OC)cc2)[C@H]2c3cc(C(=O)N4CCCC4)n(Cc4ccccc4)c3C[C@H]2CN1C(=O)c1ccccc1 | 0.93 | 2.64 | 1.31 | -1.16 (inactive) | 1.31 | 0.472 | 0.801 | 0.413 | -0.505 | 0.651 | 1.16 | -1.76 | 0.117 | 2.3 | 0.817 | 1.29 | 2.49 | 2.87 | 0.0976 | 0.75
5 | C=C(CCCC)C(=O)CC[C@H](OC(C)=O)c1cccc(OCCO)c1 | 0.707 | -0.409 | -0.193 | 1.01 (inactive) | -0.633 | -0.654 | -0.961 | -0.794 | -0.759 | -0.162 | -0.252 | -1.78 | -0.433 | -0.687 | -0.918 | -0.156 | -0.0709 | -0.036 | 1.31 | -0.653
6 | C=C(COC)/C(=C/C[C@@H](OC(C)=O)c1ccc(CO)o1)c1cnc2ccccc2c1 | 0.974 | 0.201 | -0.189 | -0.683 (inactive) | 1.46 | 1.32 | 1.57 | 1.5 | 1.13 | 1.74 | 1.31 | -0.638 | 1.07 | 0.0708 | -0.6 | -0.0425 | -0.0146 | 0.256 | 2.19 | 2.76
7 | COCCCNC(=O)[C@@]1(Cc2ccccc2N=[N+]=[N-])N=C(c2ccc(OCCCO)cc2)O[C@H]1c1ccccc1N=[N+]=[N-] | 1.34 | 1.04 | 1.25 | 1.87 (inactive) | 0.935 | 0.82 | 0.372 | 0.937 | -0.138 | 0.797 | 0.852 | -2.86 | 0.431 | 1.72 | 0.686 | 0.168 | -0.477 | 1.43 | 0.561 | 1.74
8 | CCCCN1CC=CC23O[C@@H]4C=CCOC(=O)[C@@H]4[C@H]2C(=O)N(CCCCCO)[C@@H]3C1=O (stereo not given in full) | 1.15 | -0.159 | 0.641 | -0.248 (inactive) | -0.828 | -0.656 | -0.945 | -1.39 | -1.03 | -0.0355 | -0.524 | 0.536 | -1.53 | -0.615 | -0.363 | -0.124 | 0.627 | 0.151 | 1.95 | -1.47
9 | CC(C)C[C@H]1NC(=O)[C@@]23C(=O)N[C@@H](Cc4ccccc4)C2[C@H](C)[C@@]2(C)O[C@H]2C3/C=C/C/C=C\CNC(=O)[C@H](Cc2ccccc2)NC1=O (stereo not given in full) | 0.777 | -0.283 | -0.471 | 0.000958 (inactive) | 0.903 | 0.47 | 0.447 | 0.816 | 0.599 | 0.867 | 1.06 | -1.32 | 0.452 | -0.434 | -0.578 | -0.0735 | -0.0553 | -0.194 | -0.225 | -0.0973
10 | CCOC(=O)C[C@H]1[C@H](OC(=O)Cc2ccc3c(c2)OCO3)[C@@H](NC(=O)c2ccc(-c3ccccc3)cc2)c2cc(OCCCO)ccc2N1C(=O)Cc1ccc(OC)cc1 | 0.489 | 0.55 | 0.456 | -2.01 (inactive) | 0.463 | 0.116 | -0.0154 | 0.543 | -0.0143 | 0.0884 | 0.911 | -1.48 | 0.253 | 0.644 | 0.0039 | 0.0673 | 0.173 | 0.0804 | 0.521 | -0.256
